Measurements taken from ChEMBL document CHEMBL4513216, “Probing the Open Global Health Chemical Diversity Library for Multistage-Active Starting Points for Next-Generation Antimalarials” (ACS Infect Dis, 2020).
Out of some 69,000 compounds screened, about 8,600 (12%) showed an effect of 50% or more. This excerpt belongs to a sample that is enriched for strong results.

What follows are molecules tested on Plasmodium berghei (assay: Screen against P. berghei liver stage (PbLuc), transformed with Luciferase, at 10uM). Details: tested at 10 uM.
Assay type: functional, HepG2

Row | SMILES | INHIBITION
1 | Cc1cc(C)c(C(=O)N2CCCC(O)(CN3CCCC3)C2)cc1C (stereo not given) | 34.9%
2 | O=C(c1cnccn1)N1CCC2(CC1)CCN(Cc1ccccn1)C2=O | 53.2%
3 | Cn1ccc(C(=O)NCCOc2ccc3c(c2)CCC3)cc1=O | -15.5%
4 | CCc1ncc(C(=O)N2CCCN(C3CCCCC3)CC2)cn1 | 37.7%
5 | Cc1ccccc1NC(=O)N1CCN(C(=O)C2CC2)[C@@H]2CS(=O)(=O)C[C@@H]21 | -5.22%
6 | CC(O)CNc1c(NCc2ccco2)c(=O)c1=O (stereo not given) | 18.2%
7 | O=C(NC1CCCN(CCc2ccccc2)C1)c1cnccn1 (stereo not given) | -0.29%
8 | COc1ccccc1C(=O)NC(c1ccccn1)C1CCC(CN)CC1 (stereo not given) | 44.1%
9 | CCn1nc(C)c(CN(CCCOC)Cc2ccccn2)c1C | 41.5%
10 | CCN(CC1CN(Cc2c(C)noc2C)CCO1)c1cccnn1 (stereo not given) | 44.9%
11 | O=C(O)c1cncc(Cc2ccccc2F)c1 | -8.58%
12 | Cn1ccnc1CN1CCC2(CC1)CN(c1ccccc1)C(=O)CO2 | -4.88%
13 | COC1COC2(CCN(CC3CC3)CC2)C1 (stereo not given) | 15.8%
14 | O=c1ccc2c(n1CC1CCOCC1)CCN(Cc1ccoc1)CC2 | 5.41%
15 | Cc1cnn(CC2CCCN2C(=O)CN(C)C2CC2)c1 (stereo not given) | 29.7%
16 | CS(=O)(=O)c1ccc(C(=O)NCCNc2ncccn2)cc1 | -5.07%
17 | CC(=O)N1CCC2(CC1)C(=O)N(c1ccc(C)nc1)CCN2CC(C)C | 60%
18 | CCc1noc(C(C)SCCS(C)(=O)=O)n1 (stereo not given) | 64.6%
19 | CNC(=O)CS(=O)(=O)Cc1ccc(OC)c(F)c1 | 52.2%
20 | COC(=O)c1ccnn1COc1ccc(Cl)cc1 | 16%
21 | C=C(C)Cn1nc(C)c(CN2CCN(C3CCCCC3)C(=O)C2)c1C | 13.85%
22 | Cc1c(CN2CC[C@@H](N3CCC(O)CC3)[C@H](O)C2)[nH]c2ccc(Cl)cc12 | 36.2%

Row | SMILES | INHIBITION
23 | CN(C)c1ncc(-c2cc(C(=O)N3CCCC3)n(CC3CC3)c2)cn1 | 3.58%
24 | CN(C)C[C@H]1OC[C@@H]2CCN(C(=O)c3ccco3)C[C@@H]21 | -4.56%
25 | Cc1nc(N(C)C)nc(C)c1NC(=O)c1ccco1 | -2.74%
26 | CN1CCN(C(=O)[C@H]2CC[C@@H]3[C@@H](CCN3Cc3ccsc3)O2)CC1 | 52%
27 | CSCC[C@H](NC(C)=O)C(=O)N(C)Cc1ccc(-n2cccn2)cc1 | 54.4%
28 | CCn1cc(NC(=O)C2CCN(CC(=O)NC3CCCC3)CC2)cn1 | -10.6%
29 | COCc1nc2cc(NCc3ccc(C)o3)ccc2o1 | 11.8%
30 | COc1ccc(CN2CCCC2c2cccc(F)c2)c(OC)c1OC (stereo not given) | 16%
31 | COc1cccc(S(=O)(=O)N2CCn3cnc(COCC4CC4)c3C2)c1 | 15.9%
32 | CC(=O)N1CCCC(c2nc(N(C)C)ncc2-c2ccccc2)C1 (stereo not given) | 9.98%
33 | CC(C)OCCCNC(=O)C1CCCN(c2ccc3nncn3n2)C1 (stereo not given) | 32.3%
34 | CNc1ccc(C2CN(c3nc(C)cc(C)n3)CCO2)nc1 (stereo not given) | -7.9%
35 | COc1cccc(C2(CNC(C)c3nnc(C)o3)CCCC2)c1 (stereo not given) | 3.03%
36 | CCn1ncc2c1C(COC)N(C(=O)c1cccs1)CC2 (stereo not given) | 51.2%
37 | COCCS(=O)(=O)Cc1csc(NC(C)=O)n1 | 21.8%
38 | CCCc1noc(CCC(=O)N2CCCC2c2cccs2)n1 (stereo not given) | 29.7%
39 | Cc1nonc1CN1CC[C@@](O)(C2CCC2)[C@H](C)C1 | 21.9%
40 | Cc1cccc(CO[C@H]2CN(c3nnc(C)s3)[C@@H]3CCCO[C@H]23)n1 | 22.2%
41 | CCc1nc(N)nc(N2CCCC3(CCN(C)CC3)CC2)c1C | -56.2%
42 | O=C1CC(c2ccncc2)C2(CCN(CCc3ccccc3)CC2)N1 (stereo not given) | 90.8%
43 | CCN(CC)C1CCN(c2ncnc3c2CCN(C(=O)C2CC2)C3)C1 (stereo not given) | 64.5%
44 | Cc1c[nH]nc1C1CCN(C(=O)C2CCCC2)C1 (stereo not given) | 65.7%

Row | SMILES | INHIBITION
45 | Cc1cc(N)n(-c2ccc3nnc(C)n3n2)n1 | 37.5%
46 | CC(C)c1n[nH]c(C(=O)Nc2ccncc2)c1Br | 77.6%
47 | Cc1ccccc1-n1cc(CN(C)C(=O)CC2C(=O)NCCN2C)cn1 (stereo not given) | 42.3%
48 | CN(C(=O)CCC(F)(F)F)c1cccc2ncccc12 | 71.4%
49 | COc1ccc(CNC(Cc2cccs2)c2nc(C)c(C)s2)cc1OC (stereo not given) | 30.4%
50 | COc1c(C2CCCN2Cc2nccn2C)c(C)nn1C (stereo not given) | 22.8%
51 | c1csc(-c2noc(C3CCCOC3)n2)c1 (stereo not given) | -31%
52 | OC1(CN2CCCC2)COCCN(c2cc(C(F)(F)F)ccn2)C1 (stereo not given) | -16%
53 | CCS(=O)(=O)N1Cc2nccn2CC(Cn2cccn2)C1 (stereo not given) | 37.5%
54 | Cc1cnn(CC2CCCN2Cc2noc(C3CC3)n2)c1 (stereo not given) | 37.9%
55 | Cc1ccc(NC(=O)CN2CCOCC2)c(F)c1 | 28%
56 | CNC(=O)C1(C)CN(S(=O)(=O)c2cccc(OC)c2)CCO1 (stereo not given) | 11.175%
57 | c1csc(CN2CCc3nc(N4CCOCC4)nc(NC4CC4)c3C2)n1 | 57.1%
58 | CS(=O)(=O)Nc1cnn(Cc2cccc(Cl)c2)c1 | 29.1%
59 | COc1ccc(C)cc1NC(=O)Nc1cnc(N2CCOCC2)nc1 | 50.2%
60 | CS(=O)(=O)NCC1(O)CCCN(C(=O)CCn2cc(Cl)cn2)CC1 (stereo not given) | -28.7%
61 | CN(Cc1cnn(C)c1)C(=O)c1ccc(=O)n(Cc2ccccc2)n1 | 0.164%
62 | CCOCCNC(=O)c1cccnc1N1CCCC1c1ccccn1 (stereo not given) | -31%
63 | CCn1cc(CN2CCC(c3ccncc3)CC2)cc1C#N | 13%
64 | Cc1cc(N2CCC(CO)(CC3CCCCO3)CC2)c2ccccc2n1 (stereo not given) | 47.6%
65 | CCc1csc(CNC(=O)C(CC)n2cccn2)n1 (stereo not given) | 19.8%
